Data: PubChem BioAssay AID720597 (Broad Institute, 2013)
Entries with a potency or affinity are not part of this list. Values without a mark were called inactive.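 The calls were made as follows: active = fitted half-maximal dose no more than twice the top valid tested dose, for compounds that lower signal; inconclusive = fit invalid, or curve flat with activity between -70 and -30; inactive = potency past limit, curve flat within ±30, or signal increasing.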

Target: NAD-dependent protein deacylase sirtuin-5, mitochondrial (Homo sapiens) (UniProt Q9NXA8)
Sequence (Q9NXA8 whole entry, looked up): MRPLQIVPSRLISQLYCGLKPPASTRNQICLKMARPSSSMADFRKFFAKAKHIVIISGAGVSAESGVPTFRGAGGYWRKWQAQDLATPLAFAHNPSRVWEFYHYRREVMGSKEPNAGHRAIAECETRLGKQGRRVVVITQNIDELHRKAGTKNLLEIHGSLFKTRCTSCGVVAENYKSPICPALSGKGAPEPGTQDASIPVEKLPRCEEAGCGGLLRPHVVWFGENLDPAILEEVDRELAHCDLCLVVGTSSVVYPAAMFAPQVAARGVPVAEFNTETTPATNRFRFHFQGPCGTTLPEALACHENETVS
Assay: blockers of sirtuin-5 peptide desuccinylation – biochemical, fluorescence imaging, cherry-pick, set 6, dose response (AID 720597);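 also: lower AMC signal can also come from blocking the trypsin step; 0% = median of neutral control wells and -100% = median of positive control wells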
Conditions: Purified SirT5, succinyl-peptide-AMC/trypsin fluorescence; series mostly up to 15 µM; activity change, negative = inhibition: at the top concentration

Compound	activity change, negative = inhibition
COc1ccc(NC(=O)N(C)C[C@@H]2Oc3ccc(NS(=O)(=O)c4ccc(F)cc4)cc3C(=O)N([C@@H](C)CO)C[C@H]2C)cc1	16.3% [at 16 µM]
O=C(NC1CCCCC1)[C@@H]1[C@@H](CO)[C@@H]2Cn3c(cccc3=O)[C@@H]2N1CC1CCCC1	19.3%
C[C@@H]1CN([C@H](C)CO)S(=O)(=O)c2ccc(C#Cc3ccc(F)cc3)cc2O[C@@H]1CN(C)C(=O)NC1CCCCC1	-17%
COc1ccc(S(=O)(=O)Nc2ccc3c(c2)CC(=O)N([C@@H](C)CO)C[C@@H](C)[C@H](CN(C)CC2CCCCC2)O3)cc1	-30.6%
C[C@H](CO)N1C[C@H](C)[C@H](CN(C)C(=O)Nc2ccc(F)cc2)Oc2cc(/C=C/c3ccccc3)ccc2S1(=O)=O	-26.4%
O=C(CN1CCOCC1)NCC[C@@H]1CC[C@H](NC(=O)Nc2ccc(F)cc2)[C@H](CO)O1	34.6%
CN(C)C(=O)c1cccc(-c2ccc([C@@H]3[C@H](CO)N4CCCCN(S(C)(=O)=O)C[C@@H]34)cc2)c1	-11.5%
O=S(=O)(N[C@H]1CC[C@H](CCn2cc(-c3cccc(F)c3)nn2)O[C@H]1CO)c1ccc(F)cc1	-26.3%
C[C@H]1CN([C@@H](C)CO)C(=O)c2cccc(NC(=O)c3ccncc3)c2O[C@H]1CN(C)S(C)(=O)=O	16.1%
COc1ccc(S(=O)(=O)N(C)C[C@@H]2OCCCC[C@H](C)Oc3ccc(NS(=O)(=O)c4ccc(F)cc4)cc3C(=O)N([C@@H](C)CO)C[C@@H]2C)cc1	-4.84%
CCCC#Cc1ccc2c(c1)O[C@@H](CN(C)C(=O)c1ccccc1F)[C@@H](C)CN([C@H](C)CO)S2(=O)=O	17.7%
CCCNC(=O)N1CC2(C1)[C@H](c1ccccc1)[C@H](CO)N2Cc1cccc(F)c1	-7.43%
C[C@@H]1CN([C@H](C)CO)S(=O)(=O)c2ccc(/C=C/c3ccccc3)cc2O[C@@H]1CN(C)Cc1ccccc1	5.76%
CCC(=O)NC[C@H]1[C@@H](c2ccccc2)[C@H](CO)N1C(=O)C1CCC1	-5.07%
COc1cccc(C(=O)Nc2ccc3c(c2)C(=O)N(C)C[C@H](OC)[C@@H](C)CN(CCc2ccccc2)[C@@H](C)CO3)c1	-22.3%
COc1cccc(S(=O)(=O)N(C)C[C@H]2Oc3cc(C4=CCCCC4)ccc3S(=O)(=O)N([C@@H](C)CO)C[C@@H]2C)c1	21.9%
CNC[C@H]1Oc2ccc(NC(=O)Nc3ccc(F)cc3)cc2CC(=O)N([C@H](C)CO)C[C@H]1C	3.19%
Cc1ccc(S(=O)(=O)Nc2ccc3c(c2)C(=O)N([C@@H](C)CO)C[C@@H](C)[C@H](CN(C)Cc2ccc(C(F)(F)F)cc2)OCCCC[C@@H](C)O3)cc1	6.34%
C[C@H]1CN([C@@H](C)CO)S(=O)(=O)c2ccc(/C=C/c3ccccc3)cc2O[C@@H]1CN(C)C(=O)Nc1ccc(F)cc1	-2.4%
C[C@H](O)C#Cc1ccc2c(c1)O[C@@H](CN(C)Cc1ccc(-c3ccccc3)cc1)[C@H](C)CN([C@H](C)CO)S2(=O)=O	-26.5% [at 7.5 µM]

Compound	activity change, negative = inhibition
C[C@H](O)C#Cc1cnc2c(c1)C(=O)N([C@H](C)CO)C[C@H](C)[C@@H](CN(C)CC1CCCC1)O2	-9.66%
Cc1noc(C)c1S(=O)(=O)Nc1ccc2c(c1)C(=O)N([C@H](C)CO)C[C@H](C)[C@@H](CN(C)Cc1ccc(C(F)(F)F)cc1)OCCCC[C@H](C)O2	-33.6%
COc1ccc(S(=O)(=O)Nc2ccc3c(c2)C(=O)N([C@H](C)CO)C[C@H](C)[C@@H](CN(C)Cc2ccc(C(F)(F)F)cc2)OCCCC[C@H](C)O3)cc1	-11.4% [at 7.5 µM]
CC(C)NC(=O)Nc1ccc2c(c1)C(=O)N([C@H](C)CO)C[C@H](C)[C@H](CN(C)Cc1ccc(-c3ccccc3)cc1)O2	5.22%
C[C@H]1CCCCO[C@H](CN(C)S(=O)(=O)c2ccc(Cl)cc2)[C@@H](C)CN([C@@H](C)CO)C(=O)c2cc(NS(=O)(=O)c3ccccc3)ccc2O1	-14.3%
C[C@H]1CN([C@@H](C)CO)C(=O)c2cccc(NS(=O)(=O)c3cn(C)cn3)c2O[C@H]1CN(C)Cc1ccc(Oc2ccccc2)cc1	-16.5%
C[C@H]1CN([C@@H](C)CO)C(=O)c2ccccc2-c2ccccc2CO[C@@H]1CN(C)Cc1cccc(C(F)(F)F)c1	-11.3%
COc1ccccc1S(=O)(=O)N(C)C[C@@H]1Oc2cc(C#CCC(C)C)ccc2S(=O)(=O)N([C@H](C)CO)C[C@H]1C	-1.72%
COc1ccc(-c2ccc([C@@H]3[C@H]4CN(C(=O)Cc5ccccn5)CC(=O)N4[C@H]3CO)cc2)cc1	-14.6%
Cc1noc(C)c1NC(=O)N[C@@H]1C=C[C@@H](CC(=O)Nc2ccccc2)O[C@H]1CO	12.1%
COc1ccc(S(=O)(=O)Nc2ccc3c(c2)C(=O)N([C@H](C)CO)C[C@@H](C)[C@H](CN(C)S(=O)(=O)c2ccc(Cl)cc2)OCCCC[C@H](C)O3)cc1	3.8%
C[C@@H]1CN([C@@H](C)CO)C(=O)c2cc(-c3cccnc3)cnc2O[C@H]1CN(C)C(=O)Nc1ccc2c(c1)OCO2	19.3%
C[C@@H]1CN([C@H](C)CO)C(=O)c2cc(C#CCN(C)C)cnc2O[C@@H]1CN(C)Cc1ccncc1	17.4%
C[C@H](NC(=O)C[C@@H]1CC[C@H]2[C@@H](COC[C@@H](O)CN2C(=O)Nc2cccc(F)c2)O1)c1ccccc1	-27.1%
C[C@H]1CN([C@@H](C)CO)C(=O)c2ccccc2-c2ccccc2CO[C@H]1CN(C)Cc1ccccc1C(F)(F)F	-22.2%
COc1ccc(NC(=O)N(C)C[C@@H]2Oc3ccc(NS(=O)(=O)c4ccc(F)cc4)cc3C(=O)N([C@H](C)CO)C[C@H]2C)cc1	-31.2%
C[C@H]1CN([C@@H](C)CO)S(=O)(=O)c2ccc(C#Cc3ccc(F)cc3)cc2O[C@@H]1CN(C)S(=O)(=O)c1ccc(F)cc1	-5.82%
O=C(Nc1ccccc1F)N1C[C@@H]2N[C@H](C1)C2c1ccc(/C=C/c2ccccc2)cc1 (stereo not given in full)	-14.4%
Cc1ccc(S(=O)(=O)N(C)C[C@H]2OCCCC[C@H](C)Oc3ccc(NS(=O)(=O)c4ccccc4)cc3C(=O)N([C@@H](C)CO)C[C@@H]2C)cc1	-9.79%
CCN1[C@@H]2c3ccc(-c4ccccc4)c(=O)n3C[C@@H]2[C@@H](CO)[C@@H]1C(=O)NCc1ccccc1	-19.4%
